Assay results taken from the supplement of paper PMC5662767.
Structures can show the parent of a compound that is named as a salt.

System: Drosophila S2 cl14 SmoIP sensor cells
Test: normalized SmoIP GFP fluorescence (untreated unstimulated = 0%, untreated Hh-stimulated = 100%); higher = more Smo activation sensor fluorescence
Settings: compound concentration: 2 uM, 24 h
[1] = stimulation: Hh conditioned medium (+Hh)
[2] = stimulation: mock conditioned medium (-Hh)
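Note: flow cytometry read-out as median GFP intensity of gated cells, compounds added 30 min before Hh-conditioned or mock medium, mock-treated cells serving as unstimulated baseline.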

SMILES	normalized SmoIP GFP fluorescence [1]	normalized SmoIP GFP fluorescence [2]
CC(=O)N1CCN(c2ccc(OCC3COC(Cn4ccnc4)(c4ccc(Cl)cc4Cl)O3)cc2)CC1 (stereo unspecified) [Ketoconazole]	109%	2.64%
CC(/C=C/C(=O)NO)=C\[C@@H](C)C(=O)c1ccc(N(C)C)cc1 [Trichostatin-A]	276%	77.5%
CN1CCC(=C2c3ccccc3CC(=O)c3sccc32)CC1 [ketotifen-fumarate-zaditor]	118%	-13.9%
O=C(Nc1cccc(Cl)c1)Nc1ncc(CCNc2ncnc3ccsc23)s1	127%	11%
C[C@@H](O[C@H]1OCCN(Cc2n[nH]c(=O)[nH]2)[C@H]1c1ccc(F)cc1)c1cc(C(F)(F)F)cc(C(F)(F)F)c1 [Aprepitant]	115%	-5.98%
CC(C)(C)OC(=O)N[C@H]1CCCCC/C=C\[C@@H]2C[C@@]2(C(=O)NS(=O)(=O)C2CC2)NC(=O)[C@@H]2C[C@@H](OC(=O)N3Cc4cccc(F)c4C3)CN2C1=O [Danoprevir]	111%	13%
CCOC(=O)[C@H](CCc1ccccc1)N[C@H]1CCCN2CCC[C@H](C(=O)O)N2C1=O [cilazapril-monohydrate-inhibace]	111%	6.28%
COc1cc2ncnc(Nc3ccc(O)c(Br)c3)c2cc1OC	112%	-2.31%
CN1CCN(S(=O)(=O)c2ccc(-c3cnc(N)c(C(=O)Nc4cccnc4)n3)cc2)CC1	112%	1.21%
CC(C)(O)CC(=O)NCCn1ccc2ncnc(Nc3ccc(Oc4cccc(C(F)(F)F)c4)c(Cl)c3)c21	116%	3.66%
COc1ccc2c(c1)C(=O)N(CCc1ccc(S(=O)(=O)NC(=O)NC3CCCCC3)cc1)C(=O)C2(C)C [gliquidone]	105%	-4.01%
CC1=C(C(=O)OC2CCCCC2)C(c2ccc([N+](=O)[O-])cc2)C2=C(CC(C)(C)CC2=O)N1 (stereo unspecified)	117%	4.26%
CC(=O)/N=c1/sc(S(N)(=O)=O)nn1C [methazolamide]	111%	-2.48%
COC(=O)C1=C(C)NC(C)=C(C(=O)OC(C)C)C1c1cccc2nonc12 (stereo unspecified) [Isradipine(Dynacirc)]	112%	3.72%
COc1c(C)cnc(Cn2cnc3c(Cl)nc(N)nc32)c1C	121%	34.5%
CN1CCN(C2=Nc3cc(Cl)ccc3Nc3ccccc32)CC1 [Clozapine(Clozaril)]	119%	0.154%
CCCCN(Cc1ccc(C(=O)NO)cc1)C(=O)Nc1ccccc1 [nexturastat-a]	105%	6.74%
C[C@@H]1C[C@H]2[C@@H]3CCC4=CC(=O)C=C[C@]4(C)[C@@]3(F)[C@@H](O)C[C@]2(C)[C@@]1(O)C(=O)CO [Dexamethasone]	86.8%	5.66%
CC1(C)CNc2cc(NC(=O)c3cccnc3NCc3ccncc3)ccc21 [Motesanib-Diphosphate]	136%	43.3%
CC(C)CC(=O)Nc1n[nH]c2c1CN(C(=O)C1CCN(C)CC1)C2(C)C	41.2%	20.1%
CN(C[C@@H]1COCCO1)S(=O)(=O)Nc1ccc2ccc3ncc(-c4cnn(C)c4)cc3c(=O)c2c1	79.1%	16.3%
C[C@@H]1CN(CC(=O)Nc2ccc3c(c2)Cc2cccc(-c4cc(=O)cc(N5CCOCC5)o4)c2S3)C[C@H](C)O1	147%	5.98%
Cc1ccc2c(c1)C(=O)C1(O)CCN(c3ccccc3)C1=N2 (stereo unspecified) [blebbistatin]	105%	-0.378%
CCc1cncnc1N1CCN(Cc2nc3ccc(C(F)(F)F)cc3[nH]2)CC1	121%	0.966%
CC(C)c1nc(CN(C)C(=O)N[C@@H](CCN2CCOCC2)C(=O)N[C@H](CC[C@H](Cc2ccccc2)NC(=O)OCc2cncs2)Cc2ccccc2)cs1 [cobicistat-gs-9350]	113%	0.474%

SMILES	normalized SmoIP GFP fluorescence [1]	normalized SmoIP GFP fluorescence [2]
Nc1nc(N)c2nc(-c3ccccc3)c(N)nc2n1 [triamterene]	104%	-6.06%
COc1cc2nc(N3CCCN(C)CC3)nc(NC3CCN(Cc4ccccc4)CC3)c2cc1OC	109%	1.61%
COc1cc(CCc2cc(NC(=O)c3ccc(N4CC(C)NC(C)C4)cc3)n[nH]2)cc(OC)c1 (stereo unspecified)	114%	2.97%
O=C1C[C@@H](c2ccc(O)cc2)Oc2cc(O)cc(O)c21 [Naringenin]	106%	-6.61%
Cc1ccc(S(=O)(=O)NC(=O)NN2CC3CCCC3C2)cc1 (stereo unspecified) [gliclazide-diamicron]	111%	-13.7%
O=C(O)Cn1nnc(-c2cc(N3CCC(Oc4cc(F)ccc4Br)CC3)no2)n1	80.4%	13.3%
O=C(O)c1ccc(Nc2ncc3c(n2)-c2ccc(Cl)cc2C(c2c(F)cccc2F)=NC3)cc1	271%	46.7%
Cc1cnc(Nc2ccc(OCCN3CCCC3)cc2)nc1Nc1cccc(S(=O)(=O)NC(C)(C)C)c1	173%	8.54%
CN1[C@@H]2CC[C@H]1C[C@@H](OC(c1ccccc1)c1ccccc1)C2 [benztropine-mesylate]	113%	-0.662%
O=C(O)CCCc1ccccc1 [sodium-phenylbutyrate]	112%	-2.93%
COc1cccc(-c2cc(=O)c3ccccc3o2)c1N	115%	2.64%
CCC[C@H](NC(=O)/C(C#N)=C/c1cccc(Br)n1)c1ccccc1	114%	15.7%
CCCCCCCCc1ccc(CCC(N)(CO)CO)cc1	107%	-0.0369%
NC(=O)c1ncn([C@@H]2O[C@H](CO)[C@@H](O)[C@H]2O)c1N [Acadesine]	127%	-15.4%
O=C(/C=C/c1ccc(O)c(O)c1)c1ccc(O)cc1O [butein]	77.1%	3.58%
C#Cc1cccc(Nc2ncnc3cc4c(cc23)OCCOCCOCCO4)c1 [icotinib]	93.3%	-1.63%
Cc1cc([C@@H](C)Nc2ccccc2C(=O)O)c2nc(N3CCOCC3)cc(=O)n2c1	94.8%	-5.22%
Cc1ccccc1C(=O)Nc1ccc(C(=O)N2CCCC(O)c3cc(Cl)ccc32)c(C)c1 (stereo unspecified)	111%	-6.61%
CC(C)N(CCC(=O)c1ccc2ccccc2c1)Cc1ccccc1	119%	-19%
CCCCCCCCOc1ccccc1C(=O)Nc1ccc(C(=O)OCC[N+](C)(CC)CC)cc1 [otilonium-bromide]	109%	-1.85%
CS(=O)(=O)N1CCc2c(-c3cnc(N)nc3)nc(N3CCOCC3)nc21	134%	-15.8%
CCCC(C)NC(=O)c1ccc(Cl)c(Cl)c1 (stereo unspecified)	95.2%	-4.7%
COc1ccc(CNCc2cccc3ccccc23)cc1	111%	-2.82%
CNC(=O)c1ccccc1Nc1nc(Nc2ccc(N3CCOCC3)cc2OC)ncc1Cl	163%	22.3%
CC(=O)c1cc([N+](=O)[O-])c(Sc2cccc(Cl)c2Cl)s1	108%	-4.24%

SMILES	normalized SmoIP GFP fluorescence [1]	normalized SmoIP GFP fluorescence [2]
C[C@@H](NCCCc1cccc(C(F)(F)F)c1)c1cccc2ccccc12 [Cinacalcet-hydrochloride]	104%	5.98%
O=C1NCCc2[nH]c(-c3ccncc3)cc21	164%	-0.477%
CNCC[C@@H](Oc1ccccc1C)c1ccccc1 [atomoxetine-hydrochloride]	104%	-0.264%
Cn1c(=O)n(-c2ccc(C(C)(C)C#N)cc2)c2c3cc(-c4cnc5ccccc5c4)ccc3ncc21	113%	-5.01%
Cc1cc(OCc2nnc(SC3CCCC3)n2-c2cccnc2)ccc1-c1ccc(S(C)(=O)=O)cc1	96.7%	13.7%
CC(C)[C@H](O)C(=O)N[C@@H](C)C(=O)N[C@@H]1C(=O)N(C)CCc2ccccc21	98.8%	13.8%
Cc1cccc(-c2nn3c(c2-c2ccnc4ccc(C(N)=O)cc24)CCC3)n1	110%	-15.4%
N#Cc1c(Oc2ccc(F)c(NC(=O)Cc3cccc(C(F)(F)F)c3)c2)ccc2nc(NC(=O)C3CC3)sc12	126%	-0.889%
CCC(=O)N1CCN(c2ccc(-n3c(=O)ccc4cnc5ccc(-c6cnc7ccccc7c6)cc5c43)cc2C(F)(F)F)CC1 [torin-1]	46.9%	-12.5%
O=C(Nc1cccnc1)N1CCC(Cc2cccc(Oc3ccc(C(F)(F)F)cn3)c2)CC1	116%	-0.297%
Cc1c(OCC(F)(F)F)ccnc1C[S+]([O-])c1nc2ccccc2[nH]1 (stereo unspecified) [Lansoprazole]	104%	-1.13%
Cc1cc(Cl)ccc1OCCCC(=O)NO [Droxinostat]	95.2%	-5.76%
OC[C@@H](O)CN1CCN(c2ccccc2)CC1 [levodropropizine]	94.5%	-2.93%
O[C@H](CNC[C@@H](O)[C@H]1CCc2cc(F)ccc2O1)[C@@H]1CCc2cc(F)ccc2O1 [Nebivolol(Bystolic)]	109%	19.8%
Cc1nnc(C(=O)NC(C)(C)c2nc(C(=O)NCc3ccc(F)cc3)c(O)c(=O)n2C)o1 [Raltegravir-(MK-0518)]	111%	-11.7%
CN(C)CCC(c1ccc(Cl)cc1)c1ccccn1 (stereo unspecified) [Chlorpheniramine-maleate]	106%	-12.2%
O=c1cc(N2CCOCC2)oc2c(-c3ccccc3)cccc12	108%	-5.76%
CS(=O)(=O)c1ccc(-c2cnc(N)c(C(=O)Nc3ccccc3)n2)cc1	232%	74.4%
Oc1cccc(-c2nc(N3CCOCC3)c3oc4ncccc4c3n2)c1	85.1%	4.26%
CC1=C(/C=C/C(C)=C/C=C/C(C)=C\C(=O)O)C(C)(C)CCC1 [Isotretinoin]	106%	-7.27%
Cc1cc(-c2ccc(CC(=O)Nc3ccc(-c4cccnc4)cc3)cc2)ccn1	247%	10.6%
C[C@@H](c1ncncc1F)[C@](O)(Cn1cncn1)c1ccc(F)cc1F [Voriconazole]	101%	1.57%
CC(=O)[C@H]1CC[C@H]2[C@@H]3CC=C4C[C@@H](O)CC[C@]4(C)[C@H]3CC[C@]12C [pregnenolone]	116%	8.09%
